Only some compounds are listed: those with a hit (about 3.8% of all), similar ones and a draw of the others.
PrPC surface inh: reduces human prion protein on the cell surface | AID 720596 | inhibition, % at 13.8 µM | cell surface PrPC, TR-FRET read-out | P04156 | hit rate 0.43% among 370,000; in the data active = inhibition above about 24%; note: 0% = median of the test wells and 100% = reference compound wells
GDH-TPI counter: counter-screen for M. tuberculosis FBA inhibitors: GDH-TPI coupled enzymes; GDH-TPI coupled enzyme counterscreen, NADH absorbance; inhibition, % at 4.8 µM; hit rate 1.2% among 360,000; AID 588335; in the data active = inhibition above about 30%;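 note: 0% = DMSO wells and 100% = wells lacking the enzyme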
FBA Mtb inh: inhibits M. tuberculosis FBA enzyme; P9WQA3; purified M. tuberculosis FBA, fluorescence read-out; inhibition, % at 1 µM; hit rate 2.3% among 360,000; AID 588726; in the data active = inhibition above about 27%;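 note: 0% = vehicle and 100% = reference inhibitor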
Target sequence (P9WQA3 whole entry, looked up): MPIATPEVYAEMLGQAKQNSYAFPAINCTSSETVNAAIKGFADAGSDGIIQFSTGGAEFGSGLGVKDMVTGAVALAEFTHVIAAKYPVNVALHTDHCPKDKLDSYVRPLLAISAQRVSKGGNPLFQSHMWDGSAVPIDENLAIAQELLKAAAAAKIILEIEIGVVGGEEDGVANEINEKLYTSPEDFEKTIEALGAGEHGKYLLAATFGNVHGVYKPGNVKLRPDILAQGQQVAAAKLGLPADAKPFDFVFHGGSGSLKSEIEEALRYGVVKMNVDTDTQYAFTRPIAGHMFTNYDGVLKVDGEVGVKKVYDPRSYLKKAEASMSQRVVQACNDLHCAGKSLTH
PrP 5UTR inh: inhibition of PrP 5' UTR reporter expression. cell-based PrP 5' UTR mRNA reporter, plate reader. inhibition, % (concentration not given with the values). hit rate 0.35% among 340,000. AID 488862; in the data active = inhibition above about 52%; note: 0 = median of the neutral control wells
Y pestis TopoI: inhibitors of Yersinia pestis topoisomerase I; Y. pestis Topo-I cleavage product accumulation, plate reader; activity, % at 10 µM; hit rate 0.064% among 360,000; AID 504884; in the data active = activity above about 50%, passing the limit was not always enough; inconclusive = no clear call, values can overlap the other calls
Mtb hypoxia inh: inhibitors of hypoxia-regulated fluorescent reporter in Mycobacterium tuberculosis; M. tuberculosis hypoxia-regulated fluorescent reporter, fluorescence; fluorescence inhibition, % (no concentration beside the values); hit rate 0.1% among 300,000; in the data active = fluorescence inhibition mostly above about 23%, no sharp cut-off; inactive = mostly below about 17%
PrP 5UTR single: prion 5' UTR mRNA inhibition, cherry-pick retest. shares compounds with PrP 5UTR inh. cell-based prion protein 5' UTR reporter, plate reader. inhibition, % at 2.5 µM. hit rate 48% among 1,100; in the data active = inhibition above about 54%; inconclusive = no clear call, values can overlap the other calls
* marks the source's active call; other numbers are inactive results; ? = inconclusive; nt = no result given.

SMILES	PrPC surface inh	GDH-TPI counter	FBA Mtb inh	PrP 5UTR inh	Y pestis TopoI	Mtb hypoxia inh	PrP 5UTR single
Nc1ncnc2c1ncn2[C@@H]1O[C@H](CNCc2ccc(OCC(=O)Nc3ccccn3)cc2)[C@@H](O)[C@H]1O	-3	4	-3	87*	-4	-18	-19
COc1ccc(NC(=O)C(C#N)=Cc2cc(OC)c(OCc3ccc(C(=O)O)cc3)cc2Br)cc1	nt	nt	nt	nt	nt	1	nt
Cc1ccc(S(=O)(=O)N2CCOCC2)cc1C(=O)OC(C)C(=O)NC1CCCC1 (stereo unspecified)	-7	2	1	-12	-3	9	nt
CCOc1ccc(Nc2nc(N)c3ccccc3n2)cc1	5	-4	2	56*	-14	nt	41
Nc1ccc(C#Cc2ccc3sc4ccccc4c(=O)c3c2)cc1	12	18	1	-45	-12	0	nt
O=C(NCc1nc2ccccc2[nH]1)C1=CC(C2CCCCC2)CC(OCc2ccc(CO)cc2)O1 (stereo unspecified)	nt	nt	nt	nt	nt	18	nt
C[C@H]1O[C@@H](OC2CC[C@]3(C=O)[C@H]4CC[C@]5(C)[C@@H](C6=CC(=O)OC6)CC[C@]5(O)[C@@H]4CC[C@]3(O)C2)CC2OC(C)(C)OC21 (stereo partly specified)	-4	6	1	84*	29	nt	85*
COc1ccc(C=NNC(=O)C(Cc2c[nH]c3ccccc23)NC(=O)OCC(C)C)cc1[N+](=O)[O-] (stereo unspecified)	nt	nt	nt	nt	nt	4	nt
CCN(CC)CCNC(=O)c1c(O)c2cc(OC)c(OC)cc2[nH]c1=O	-1	2	16	72*	0	6	-7
CN(CC(=O)Nc1cccc(F)c1)CC(=O)N(C)CC(=O)Nc1ccccc1Br	-5	9	-1	91*	3	-1	-30
Cc1c(C=NNC(=O)C2COc3ccccc3O2)c2ccccc2n1C (stereo unspecified)	nt	nt	nt	nt	nt	9	nt
O=C(Nc1ccc2ccccc2c1)C1CC1C(NP(=O)(c1ccccc1)c1ccccc1)c1ccccc1 (stereo unspecified)	nt	nt	nt	nt	nt	3	nt
CN(C)c1ccc(/C=N/Nc2cccc(C(=O)O)c2)cc1	-2	37*	1	93*	-8	nt	92*
CC(=Nc1ccccc1)C1=C(O)C(Cc2ccc(O)cc2)NC1=O (stereo unspecified)	7	22	1	54*	-2	nt	89*
CC(=O)OCC12CC(OC(=O)CC(C)C)C(C)=CC1OC1C(O)C(OC(C)=O)C2(C)C12CO2 (stereo unspecified)	87*	3	2	91*	-7	nt	93*
Cc1ccsc1C(=O)OCC(=O)c1cc(C)n(C)c1C	4	2	114*	59*	9	6	63*
O=c1c(=Cc2cccc3ccccc23)sc2ncnn12	nt	nt	nt	nt	nt	8	nt
Cc1nnc(NN2CCOCC2)[nH]c1=O	7	6	0	84*	7	16	-29
O=C(c1ccccc1)N1CCN(C(=O)c2ccc3c(c2)OCCO3)CC1	7	2	-1	78*	1	-6	-12
O=C(NN=C1CC2CCC1C2)c1cc2ccccc2cc1O (stereo unspecified)	nt	nt	nt	nt	nt	5	nt
COc1cc(OC)cc(-c2cc3cc4c(cc3cn2)OCO4)c1	nt	3	4	62*	-9	nt	81*
CC(Oc1ccc2c(-c3ccccc3)cc(=O)oc2c1)C(=O)NCCCN1CCOCC1 (stereo unspecified)	-11	13	-1	3	15	8	nt
CCCCC1CNC(=S)N1CCc1cccc(F)c1 (stereo unspecified)	nt	nt	nt	nt	nt	11	nt
Cc1cc(C(=O)COC(=O)C2=COCCO2)c(C)n1-c1ccccc1	7	1	-3	82*	18	13	86*
Cn1c(=O)c2[nH]c(N=Nc3ccc(N)cc3N)nc2n(C)c1=O	-3	-1	-1	71*	1	5	-5
CCCCn1nc2cc(C(=O)NCc3cc(C(F)(F)F)cc(C(F)(F)F)c3)ccc2c1OC	3	-3	10	-21	26	12	nt
Cc1cc(NC(=O)c2ccc(Br)c([N+](=O)[O-])c2)no1	-27	-3	-1	83*	-5	4	-7
O=c1c2[nH]c3ccccc3c2ncn1CCC1=CCCCC1	0	2	3	-23	6	2	nt
